# Laboratory results from ChEMBL document CHEMBL3988442, “University of Dundee, Small-Polar-MMV Screening Library” (2021).
# The whole screen tested about 48,000 compounds, of which about 13,000 (27%) showed an effect of 50% or more. The list shows a part of the results.
# Test system: Wolbachia pipientis
# Assay: Anti-Wolbachia Cell-Based Screen
# Assay type: functional
# Parameters: scale not given: in the data most compounds retested in dose-response had high values
# Details: 5 µM
row,SMILES,Percent Effect [%]
1,Cn1c(CCNc2nccnc2C#N)nc2cc(Cl)ccc21,-1.88
2,Cc1[nH]c2c(F)cccc2c1CC(=O)NCCCc1csc(N)n1,-2.894
3,COCC(C)NC(=O)NCCc1cccc(OC)c1O (stereo not given),-7.103
4,Cc1cc(N2CCCN(Cc3ccc(C)o3)CC2)ccn1,-3.581
5,Cc1nccc(CC2COCCN(c3cnccn3)C2)n1 (stereo not given),114.6
6,OC1(CN2CCCCC2)CCN(Cc2c[nH]c(CC3CCCC3)n2)C1 (stereo not given),5.378
7,Cc1ccc(CN2CCN(Cc3ccncc3)[C@@H]3CS(=O)(=O)C[C@@H]32)cc1,9.085
8,O=C1N(c2ccccc2)C[C@H]2CN(C3CCC3)CCN12,-7.27
9,COc1cccc(F)c1C(=O)N1C[C@@H](CN(C)CCO)[C@@H](CO)C1,0.09463
10,Cc1[nH]c2c(C)ccc(C)c2c1CC(=O)NCCCNc1cccnc1,-12.73
11,O=C(c1ccc(F)cc1)N(CCCO)S(=O)(=O)c1cccs1,17.63
12,CN1CC(c2ccccc2)CC2(CCN(Cc3ncc[nH]3)CC2)C1 (stereo not given),-21.2
13,CC(=O)NCCCC(=O)NC(C)c1nnc2n1CCC2 (stereo not given),91.49
14,COCC(=O)Nc1ccc(-c2noc([C@@H]3CCCN3)n2)cn1,10.12
15,CO[C@H]1CNC[C@@H]1NC(=O)c1cc(C)nc2c(C)c(C)ccc12,-8.867
16,CC(C)c1nc(CC(=O)N2CCCC(n3cncn3)C2)cs1 (stereo not given),-6.104
17,CCc1ccc(NC(=O)N2C[C@H]3C[C@H](C(=O)NC4CCC4)[C@@H](C2)O3)cc1,117.1
18,CC1=C(C(=O)N(C)Cc2n[nH]c3c2CCCCC3)C(C)NC(=O)N1 (stereo not given),97.58
19,CCNC(=O)CN1CCOC(c2ccccc2C(F)(F)F)C1 (stereo not given),-9.523
20,CCN(Cc1c(F)cccc1F)Cn1nc(C)c2c(C)onc2c1=O,127.8
21,O=C(O)c1nnn(Cc2cccc(C(F)(F)F)c2)c1-c1ccccn1,11.55
22,COc1ccc(CN2CCOC3(CCCN(C(C)=O)C3)C2)cc1.O=C(O)C(F)(F)F (stereo not given),-1.413

row,SMILES,Percent Effect [%]
1,O=c1[nH]nc(-c2cccs2)c2sc(N3CCOCC3)nc12,-14.46
2,Cc1cccc(CN2C(=O)CC[C@@H]3[C@H]2CCN3Cc2cccnc2)n1.O=C(O)C(F)(F)F.O=C(O)C(F)(F)F.O=C(O)C(F)(F)F,-1.034
3,CC(C)C(=O)N1CCCC1c1nc(N(C)C)ncc1-c1ccc(Cl)cc1 (stereo not given),126.5
4,N#CCCN(Cc1cccnc1)C(=O)c1ccc(-n2cnnn2)cc1,12.89
5,CC(C)Oc1ccc(CSc2nnc(CN3CCCC3=O)o2)cc1,-8.061
6,O=C(O)C(F)(F)F.O=S1(=O)NCC2(CCN(c3ncccn3)CC2)COc2ccccc21,7.267
7,Cc1cc(C2CCCN(CCc3ccc4c(c3)CCO4)C2)n[nH]1 (stereo not given),104
8,COCCN(C)CCN1CC2(CCN(C3CCSC3)CC2)OC1=O (stereo not given),-12.17
9,Cc1noc(C)c1CN1C[C@H](OCC2CCN(C)CC2)[C@H]2COC[C@H]21.O=C(O)C(F)(F)F.O=C(O)C(F)(F)F,122.2
10,Fc1cnc(N2CCN(Cc3ccc(-c4cc[nH]n4)o3)CC2)nc1,10.27
11,CCC[C@H]1CN(C2CCOCC2)C[C@@H]1NC(=O)CCCn1ccnc1,-3.438
12,CN(C)c1ncnc2c1CCN(c1cccc(F)c1)CC2,-12.67
13,Cc1ccccc1Oc1ncccc1CNC(=O)Cn1cccnc1=O,-3.943
14,c1csc(-c2nc(CN3CCOC(Cn4cccn4)C3)co2)c1 (stereo not given),6.391
15,CC(C)Cc1cc(CNC(=O)c2cccc3c2NCCC3)no1,2.864
16,O=C(O)c1ccc2c(c1)C1(CCCCC1)CN2C(=O)c1ccnnc1,-1.269
17,Cc1nc(CN2CCC3(CCN(Cc4cnn(C)c4)CC3)C2=O)cs1.O=C(O)C(F)(F)F.O=C(O)C(F)(F)F,102.9
18,O=C(NCCCNc1cccnc1)c1ccc2nccn2c1,1.237
19,COCCN1CC2(CCCN(c3ncc(Cl)cc3F)C2)CCC1=O (stereo not given),2.913
20,CNC(=O)[C@@H]1C[C@H](N)CN1S(=O)(=O)c1cc(Cl)c(Cl)s1,-16.04
21,O=c1n(CC2CCCO2)nc(CC2CCNCC2)n1-c1ccccc1 (stereo not given),-2.06
22,Cc1ccnn1CCC(=O)N1CCCC[C@]2(C)NC(=O)CCC[C@H]12,63.73

row,SMILES,Percent Effect [%]
1,CC(=O)NC1CCCN(C(=O)CNc2cccc(C)c2Cl)C1 (stereo not given),6.978
2,CCc1ncc(C(=O)N2CCN(C(=O)COc3ccccc3)CC2)cn1,3.835
3,Cc1ncsc1CN(C)C(=O)C(CC(C)C)N1CCCCC1=O (stereo not given),12.62
4,CC(C)(C)C(O)CCNC(=O)c1ccc(F)cc1Cl (stereo not given),15.76
5,COc1ccc(S(=O)(=O)C(C)C(=O)NCCOc2cccc(C)c2)cc1 (stereo not given),1.494
6,CC(O)CN1CC(C)(C)CN(C(=O)CCc2ccccc2)CC1=O (stereo not given),108.2
7,CSCC(C)N(C)S(=O)(=O)c1ccc(Cl)cc1C#N (stereo not given),-5.71
8,CCCS(=O)(=O)NCc1cccnc1OCc1ccccc1,9.301
9,CN(Cc1ncnn1C)C(=O)Nc1ccc(OC(F)F)cc1,-14.3
10,CCN(C)S(=O)(=O)c1ccc(Cl)cc1C#N,-3.723
11,O=C(CCc1nccs1)N1CCCC(N2CCNC2=O)C1 (stereo not given),-19.11
12,CN(CCNc1ncc2c(n1)CCN2c1ccccc1)S(C)(=O)=O,7.395
13,CC(C(=O)N(C)Cc1nnc2n1CCC2)S(C)(=O)=O (stereo not given),0.343
14,Cc1ccc(C)c2c(C)c(C(=O)NCCC(=O)N3CCOCC3)oc12,9.055
15,COCc1cc(N(Cc2ccsc2)C2CC2)n2ncnc2n1,-20.66
16,CC(=O)N1C[C@@H](c2ccsc2)[C@@H]2CN(CC3CCCCC3)CC[C@@H]21,84.31
17,CCn1nc(C)c(CNC(=O)c2cn(CC3CCCO3)nn2)c1C (stereo not given),113.5
18,Cc1oc(C(=O)O)cc1S(=O)(=O)Nc1ccc(Cl)c(F)c1,-4.199
19,CN(C)CCNC(=O)c1ccccc1NC(=O)c1cc(Cl)ccc1Cl,115.7
20,Cc1cnc(-c2nc(O)c3c(n2)CN(C(=O)C2CCOC2)CC3)cn1 (stereo not given),177.2
21,CC(C)c1noc(CCCC(=O)NC(C)c2nnc3n2CCC3)n1 (stereo not given),-3.557
